The list is not random: actives were taken first. Their share in the collection is about 2.4%.
D2 antagonist: HTS Assay for Allosteric Antagonists of the Human D2 Dopamine Receptor: Primary Screen for Antagonists | 340,000 compounds, 2% hits | inhibition, % at 10 µM | HEK293 TREx D2 cells, calcium flux, dopamine EC80 | AID 485344, 2010 | D(2) dopamine receptor (Homo sapiens), P14416; in the data active means inhibition above about 30%; inactive means below that, where a call was filed
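HEK293 T-REx D2 cells, tet-induced, calcium dye no-wash. Cpd pintool add, 180 s kinetic, then EC80 DA, 180 s kinetic. Ca flux read.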
D2 PAM-1: Beta-Arrestin HTS for Positive Allosteric Modulators of the Human D2 Dopamine Receptor: Potentiators; D(2) dopamine receptor (Homo sapiens), P14416; DiscoveRx D2 beta-arrestin cells, luminescence, 90 min; 100% = 57 uM dopamine signal; potentiation, % (no concentration beside the values); 360,000 compounds, 0.23% hits; in the data active means potentiation above about 50%; inconclusive means mostly about 30% to 49%
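PathHunter beta-arrestin assay in DiscoveRx D2 cells. Compounds were added with an EC20 of dopamine (50 nM final) for 90 min at 37 deg C. Luminescence was read 1 h after detection reagent, with 57 uM dopamine as the EC100 control.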
D2 ag-1: Beta-Arrestin HTS for Positive Allosteric Modulators of the Human D2 Dopamine Receptor: Agonists. D(2) dopamine receptor (Homo sapiens), P14416. DiscoveRx PathHunter D2 beta-arrestin, luminescence, 90 min; 100% = 57 uM dopamine signal. activation, % (test concentration not listed). 360,000 compounds, 0.084% hits; in the data active means activation above about 40%; inconclusive means between about 15% and that limit
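Agonist mode: compounds alone added to overnight-plated D2 PathHunter cells for 90 min at 37 C, with 57 uM final dopamine (EC100) defining full response. Beta-arrestin recruitment detected by chemiluminescent reagent, read after 1 h at ambient temperature.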
D2 ag-2: HTS Assay for Allosteric Agonists of the Human D2 Dopamine Receptor: Primary Screen for Agonists | D(2) dopamine receptor (Homo sapiens), P14416 | HEK293 T-REx D2 cells, calcium flux agonist mode | activation, % at 2 µM | 340,000 compounds, 0.53% hits | AID 485358, 2010;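 active means activation over 3 SD above normal in the single-dose calcium agonist read, cut at about 30% in these data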
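Tetracycline-induced HEK293 T-REx cells with force-coupled D2 receptor, plated overnight at 30 C, loaded with no-wash calcium dye. After a 10 s baseline, compound was pin-added and calcium flux read kinetically for 180 s; calcium rises flagged agonists.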
D2 PAM-2: HTS Assay for Positive Allosteric Modulators of the Human D2 Dopamine Receptor: Primary Screen for Potentiators | D(2) dopamine receptor (Homo sapiens), P14416 | HEK293 T-REx D2, calcium flux, EC20 dopamine potentiation | potentiation, % at 10 µM | 340,000 compounds, 0.34% hits | AID 485347, 2010;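 active means potentiation over 3 SD above the plate norm, cut at about 30% in these data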
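Primary screen. Calcium kinetics in induced HEK293 T-REx D2 cells: compound pre-addition 180 s, EC20 dopamine, 180 s more.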
D3 ag: qHTS of D3 Dopamine Receptor Agonist: D3 Dopamine Receptor B-arrestin Agonist Confirmatory Assay. Potency, µM (top dose mostly 76.9 µM), actives largely listed as activators. DiscoveRx D3 beta-arrestin cells, luminescence, 90 min. 2,300 compounds, 4% hits. shares compounds with D2 ag-2; further: nearly all actives have a fitted effect of over 70% in size
Target sequence (P35462 whole entry, looked up): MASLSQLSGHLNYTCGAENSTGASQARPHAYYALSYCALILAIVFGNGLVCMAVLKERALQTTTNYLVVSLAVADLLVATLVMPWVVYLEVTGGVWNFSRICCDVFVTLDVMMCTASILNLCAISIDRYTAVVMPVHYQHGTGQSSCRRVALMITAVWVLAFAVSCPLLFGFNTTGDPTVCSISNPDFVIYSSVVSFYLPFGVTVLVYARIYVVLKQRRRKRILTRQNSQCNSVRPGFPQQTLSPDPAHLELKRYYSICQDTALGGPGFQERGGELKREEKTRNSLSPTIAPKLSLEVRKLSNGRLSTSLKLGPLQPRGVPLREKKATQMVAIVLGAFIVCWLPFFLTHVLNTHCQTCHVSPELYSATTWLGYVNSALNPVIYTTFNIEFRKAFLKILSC
D2 ag-3: qHTS of D3 Dopamine Receptor Agonist: D2 Dopamine Receptor B-arrestin Agonist Counterscreen; shares compounds with D2 ag-2; DiscoveRx PathHunter D2 beta-arrestin, luminescence, 90 min; response scale: percent relative to full dopamine signal; Potency, µM (series often up to 76.9 µM), actives largely listed as activators; 2,300 compounds, 5.9% hits; AID 720507, 2013; further: nearly all actives have a fitted effect of over 70% in size
Large screens that a line does not name were inactive (follow-up assays come after a bar, where shown); ! = a repeat was not active. Unless noted, the call rests on the fitted dose curve; in most records, active means well fitted activation curve with a large enough effect; inconclusive means small, poorly fitted or top-dose-only effect; inactive means flat fitted curve, though single readings scatter.

Cc1ccc(OCC(=O)N2CCN(CCc3ccncc3)CC2)cc1C	none (no result: D2 antagonist, D2 PAM-1, D2 ag-1)
OC(COCc1ccc(Cl)cc1)CN1CC=C(c2ccccc2)CC1 (stereo not given)	D2 antagonist 85, D2 PAM-1 71!, D2 ag-1 83 | D3 ag 50µM | D2 ag-3 45µM
Fc1ccc(CNCCc2c[nH]c3ccccc23)cc1	none
Cc1cc(C)cc(-n2c(=O)[nH]c3ccccc3c2=O)c1	none (no result: D2 antagonist, D2 PAM-1, D2 ag-1)
O=C(CN1CC=C(c2ccccc2)CC1)Nc1c(Cl)cccc1Cl	none
O=[N+]([O-])c1cccc(CCl)c1	none
CCOC(=O)C1CCCN(c2ccc([N+](=O)[O-])c3nonc23)C1 (stereo not given)	D2 antagonist 51.7, D2 ag-2 134.7
O=C(CN1CC=C(c2ccccc2)CC1)NC(=O)NCc1ccco1	D2 antagonist 40, D2 ag-2 54 | D3 ag inactive | D2 ag-3 inactive
Clc1ccccc1CN1CCN(c2cccc3[nH]ccc23)CC1	none (no result: D2 antagonist, D2 ag-2, D2 PAM-2) | D3 ag inactive | D2 ag-3 inactive
O=[N+]([O-])c1ccc(CN2CC=C(c3ccccc3)CC2)cc1	D2 antagonist 89, D2 ag-2 78 | D3 ag inactive | D2 ag-3 inactive
Clc1cccc(N2CCNCC2)c1	D2 antagonist 35.0
O=C(COc1ccccc1[N+](=O)[O-])N1CCN(CCc2ccccn2)CC1	none (no result: D2 antagonist, D2 PAM-1, D2 ag-1)
N#Cc1cc([N+](=O)[O-])ccc1NC(=O)c1cccn(Cc2cccc(F)c2)c1=O	none (no result: D2 antagonist, D2 PAM-1, D2 ag-1)
CC1CCCN(c2ccc(C(=O)N3CCC4(CC3)OCCO4)cc2[N+](=O)[O-])C1 (stereo not given)	none
NCCc1c[nH]c2ccccc12	none
CC(C)OP(=O)(OC(C)C)C(O)c1ccc(Br)cc1 (stereo not given)	D2 PAM-1 103.7
COc1cc(CN2CC=C(c3ccc(F)cc3)CC2)cc(OC)c1	D2 antagonist 81.1
CN1C(=O)N(C)C(=O)C2(Cc3ccccc3N3CCCC32)C1=O (stereo not given)	none
CN1CCCC(C(=O)c2ccccc2)C1 (stereo not given)	D2 antagonist 30, D2 ag-2 42 | D3 ag inactive | D2 ag-3 inactive
Cc1ccc2c(=O)n(-c3cccc(Cl)c3)c(=O)[nH]c2c1	none (no result: D2 antagonist, D2 PAM-1, D2 ag-1)
CCC(=NCc1ccco1)c1c(O)n(-c2ccccc2C)c(=O)[nH]c1=O	none | D3 ag inactive | D2 ag-3 inactive
O=C1NC(=S)N(c2ccc(Br)cc2)C(=O)/C1=C/N1CCN(C(=O)c2ccco2)CC1	none | D3 ag inactive | D2 ag-3 inactive
Cc1oc(-c2ccc(Cl)cc2)nc1CN1C(=O)CN=C(c2ccccc2)c2cc(Cl)ccc21	none (no result: D2 antagonist, D2 PAM-1, D2 ag-1)
Cc1cccc(NC(=O)Cn2cc(C(=O)c3ccccc3)c3ccccc32)c1C	none (no result: D2 antagonist, D2 PAM-1, D2 ag-1)
COC(=O)C1=C(c2ccc(F)cc2OCc2ccccc2)C[C@@H]2CC[C@H]1N2C(=O)NCc1ccccc1Br	none | D3 ag inactive | D2 ag-3 inactive
